In PubChem BioAssay:
Active and inactive are the calls of the source.

Tests used:
[1] = system: PRMT1 (protein arginine N-methyltransferase 1); test: PRMT1 binders on small-molecule microarrays, primary screen, biochemical, small-molecule microarray, 635 nm fluorescence (AID 1088); conditions: small-molecule microarray binding, higher = more signal;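 also: binding of Prmt1 protein to compounds spotted on small-molecule microarray slides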
[2] = yeast growth modulation, basal conditions, primary screen, YJM789 clinical isolate, OD600, 24 h (AID 1089);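 also: growth of clinical yeast isolate S. cerevisiae YJM 789 seeded 1000 cells per well; test concentration not given here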; conditions: S. cerevisiae YJM789 growth, higher = more signal, called active from +8 up or from −8 down
[3] = fission yeast growth modulation, primary screen, strain 972, OD600, 24 h, no modulator (AID 1090);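 also: basal condition with compound alone and no growth modifier present; test concentration not given here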; conditions: S. pombe 972 growth, higher = more signal, called active from +8 up or from −8 down
[4] = S. cerevisiae growth modulation with rapamycin, primary screen, strain BY4716, OD600, 96 h (AID 1091); conditions: higher = more signal, called active from +8 up or from −8 down; also: test concentration not given here
[5] = target: Torsin-1A-interacting protein 2 (Homo sapiens) (UniProt Q8NFQ8); test: LULL1 binders on small-molecule microarray, primary screen, cell lysate, human LULL1 lysate, 635/667 nm fluorescence (AID 1092); conditions: hLULL1 lysate binding, 635 nm fluorescence, higher = more signal;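 also: probe is lysate of COS7 cells overexpressing human LULL1; score merges per-feature 667 nm fluorescence with signal-to-noise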
Torsin-1A-interacting protein 2 (Homo sapiens), sequence (Q8NFQ8 whole entry, looked up): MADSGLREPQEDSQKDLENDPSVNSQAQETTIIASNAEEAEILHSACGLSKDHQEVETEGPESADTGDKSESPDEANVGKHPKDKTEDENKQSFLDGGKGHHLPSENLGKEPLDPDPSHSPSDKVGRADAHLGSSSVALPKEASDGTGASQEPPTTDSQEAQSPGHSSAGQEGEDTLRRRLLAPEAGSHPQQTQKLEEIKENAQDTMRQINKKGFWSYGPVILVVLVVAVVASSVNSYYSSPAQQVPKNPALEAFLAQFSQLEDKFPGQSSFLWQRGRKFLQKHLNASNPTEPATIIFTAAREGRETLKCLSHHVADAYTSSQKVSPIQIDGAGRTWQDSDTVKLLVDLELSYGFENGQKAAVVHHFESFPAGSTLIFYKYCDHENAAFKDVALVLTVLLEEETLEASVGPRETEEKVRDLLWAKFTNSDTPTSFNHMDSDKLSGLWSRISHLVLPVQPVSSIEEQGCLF

[6] = E. coli growth modulation, two-sided OD650, primary screen, E. coli filamentation project, strain DRC41, 24 h (AID 1093); conditions: OD650, 24 h, higher = more signal, called active from +8 up or from −8 down;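 also: MC1000 strain lacking acrAB efflux and sulA so SOS filamentation is blocked; test concentration not given here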
[7] = small-molecule microarray binders of probe aLefty2, primary screen, biochemical, biotinylated probe, 635/667 nm fluorescence (AID 1094); conditions: higher = more signal;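 also: score merges spot fluorescence near 667 nm with spot signal-to-noise ratio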
[8] = system: Noggin (protein binding on small-molecule microarray); test: Noggin binders on small-molecule microarray, primary screen, biochemical, 635/667 nm fluorescence (AID 1095); conditions: 635 nm fluorescence, higher = more signal;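 also: score merges 667 nm feature fluorescence with signal to noise over triplicate slides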
[9] = target: Neurogenic locus notch homolog protein 3 (Homo sapiens) (UniProt Q9UM47); test: NOTCH3 binders on small-molecule microarray, primary screen, biochemical, 635/667 nm fluorescence (AID 1096); conditions: NOTCH3 binding, 635 nm fluorescence, higher = more signal
Neurogenic locus notch homolog protein 3 (Homo sapiens), sequence (Q9UM47 whole entry, looked up): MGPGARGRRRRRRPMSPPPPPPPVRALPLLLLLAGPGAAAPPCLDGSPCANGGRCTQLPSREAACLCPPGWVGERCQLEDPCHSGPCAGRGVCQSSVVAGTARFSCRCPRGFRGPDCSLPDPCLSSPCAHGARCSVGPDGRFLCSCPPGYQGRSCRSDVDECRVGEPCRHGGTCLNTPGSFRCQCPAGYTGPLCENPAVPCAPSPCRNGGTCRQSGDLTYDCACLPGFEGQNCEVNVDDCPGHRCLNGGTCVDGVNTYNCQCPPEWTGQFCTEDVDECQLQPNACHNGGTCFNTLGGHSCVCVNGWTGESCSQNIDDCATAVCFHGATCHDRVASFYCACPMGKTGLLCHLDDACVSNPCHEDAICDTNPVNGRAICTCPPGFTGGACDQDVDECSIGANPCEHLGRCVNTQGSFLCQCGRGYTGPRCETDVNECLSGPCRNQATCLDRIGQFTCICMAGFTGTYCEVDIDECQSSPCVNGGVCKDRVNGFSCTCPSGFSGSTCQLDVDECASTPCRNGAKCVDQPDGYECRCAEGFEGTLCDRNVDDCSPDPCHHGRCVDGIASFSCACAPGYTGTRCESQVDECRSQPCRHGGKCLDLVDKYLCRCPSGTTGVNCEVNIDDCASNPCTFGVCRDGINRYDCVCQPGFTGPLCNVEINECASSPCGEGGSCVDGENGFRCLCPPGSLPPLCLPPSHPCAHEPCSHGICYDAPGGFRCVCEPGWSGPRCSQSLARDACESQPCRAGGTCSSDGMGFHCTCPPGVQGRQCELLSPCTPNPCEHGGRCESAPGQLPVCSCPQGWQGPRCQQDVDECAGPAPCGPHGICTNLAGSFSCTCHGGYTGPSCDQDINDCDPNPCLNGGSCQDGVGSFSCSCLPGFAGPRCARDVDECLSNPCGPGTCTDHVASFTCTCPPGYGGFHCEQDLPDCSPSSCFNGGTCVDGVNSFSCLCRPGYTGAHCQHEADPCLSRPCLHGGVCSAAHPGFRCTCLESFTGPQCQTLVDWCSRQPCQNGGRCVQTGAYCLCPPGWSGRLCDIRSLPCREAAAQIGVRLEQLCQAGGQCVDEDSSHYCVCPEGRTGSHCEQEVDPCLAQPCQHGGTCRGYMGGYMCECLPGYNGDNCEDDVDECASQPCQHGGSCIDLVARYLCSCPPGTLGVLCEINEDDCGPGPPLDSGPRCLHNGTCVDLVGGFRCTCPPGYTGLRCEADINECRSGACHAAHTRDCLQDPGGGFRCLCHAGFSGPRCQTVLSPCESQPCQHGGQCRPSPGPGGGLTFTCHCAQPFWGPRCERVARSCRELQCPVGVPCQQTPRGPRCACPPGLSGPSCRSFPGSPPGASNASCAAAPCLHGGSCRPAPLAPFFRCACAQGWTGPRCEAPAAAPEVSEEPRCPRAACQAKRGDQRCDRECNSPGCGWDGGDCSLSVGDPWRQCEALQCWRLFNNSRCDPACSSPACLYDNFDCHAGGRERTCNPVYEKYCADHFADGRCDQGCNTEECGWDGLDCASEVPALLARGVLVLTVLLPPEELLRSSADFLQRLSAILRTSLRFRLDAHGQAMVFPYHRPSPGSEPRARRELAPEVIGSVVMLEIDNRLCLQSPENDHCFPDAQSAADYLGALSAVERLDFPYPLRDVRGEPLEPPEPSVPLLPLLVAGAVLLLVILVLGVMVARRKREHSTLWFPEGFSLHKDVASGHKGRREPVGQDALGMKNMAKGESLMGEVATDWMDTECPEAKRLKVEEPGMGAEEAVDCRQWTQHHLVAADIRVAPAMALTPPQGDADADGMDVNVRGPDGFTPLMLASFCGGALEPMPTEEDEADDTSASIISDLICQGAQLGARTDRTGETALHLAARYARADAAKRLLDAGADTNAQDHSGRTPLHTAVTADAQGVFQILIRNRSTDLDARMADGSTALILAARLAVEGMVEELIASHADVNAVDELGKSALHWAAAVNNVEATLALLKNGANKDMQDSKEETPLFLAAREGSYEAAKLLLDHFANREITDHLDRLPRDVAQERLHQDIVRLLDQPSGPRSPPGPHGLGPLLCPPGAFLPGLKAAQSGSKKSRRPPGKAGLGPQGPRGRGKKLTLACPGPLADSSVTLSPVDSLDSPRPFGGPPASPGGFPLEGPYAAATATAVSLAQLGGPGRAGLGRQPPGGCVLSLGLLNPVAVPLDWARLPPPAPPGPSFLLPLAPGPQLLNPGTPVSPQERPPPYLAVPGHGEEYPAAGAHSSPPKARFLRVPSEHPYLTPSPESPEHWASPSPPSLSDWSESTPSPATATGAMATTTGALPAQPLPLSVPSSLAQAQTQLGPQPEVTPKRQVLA

[10] = small-molecule microarray binders of probe aEGFR, primary screen, biochemical, biotinylated probe, 635/667 nm fluorescence (AID 1097); conditions: higher = more signal;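 also: probe is a biotinylated anti-EGFR antibody binding compounds printed on slides; score combines fluorescence near 667 nm and signal to noise of each spot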
[11] = system: Plasmodium falciparum Sir2 (PF13_0152, Sir2A); test: pfSir2 binders on small-molecule microarrays, primary screen, biochemical, small-molecule microarray, 635 nm fluorescence (AID 1098); conditions: small-molecule microarray binding, fluorescence 635 nm; higher = more signal;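 also: score merges spot fluorescence intensity with its signal-to-noise ratio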
[12] = small-molecule microarray binders of probe aDKK1, primary screen, biochemical, biotinylated probe, 635/667 nm fluorescence (AID 1099); conditions: higher = more signal;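 also: score merges 667nm spot fluorescence with signal to noise across triplicate slides; reference of the scale not given here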
[13] = small-molecule microarray binders of probe aCHRDL2, primary screen, biochemical, biotinylated probe, 635/667 nm fluorescence (AID 1100); conditions: higher = more signal
[14] = splicing luciferase reporter signal modulators, primary screen, spliceosome inhibition project, cell-based, HEK293, splice +/- reporter (AID 1101); conditions: luminescence, 24 h, higher = more signal, called active from +8 up or from −8 down;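 also: HEK293 cells carrying a splicing-competent luciferase reporter gene; test concentration not given here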
[15] = target: Fibroblast growth factor 10 (Homo sapiens) (UniProt O15520); test: FGF10 binders on small-molecule microarrays, primary screen, biochemical, small-molecule microarray, 635 nm fluorescence (AID 1102); conditions: FGF10 binding, fluorescence 635 nm, higher = more signal
Fibroblast growth factor 10 (Homo sapiens), sequence (O15520 whole entry, looked up): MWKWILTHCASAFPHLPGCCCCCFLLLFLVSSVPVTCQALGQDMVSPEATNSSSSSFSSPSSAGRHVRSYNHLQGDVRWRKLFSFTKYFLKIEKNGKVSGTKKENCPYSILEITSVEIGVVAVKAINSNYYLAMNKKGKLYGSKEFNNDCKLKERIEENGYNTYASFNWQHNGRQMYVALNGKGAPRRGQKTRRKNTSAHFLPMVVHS

[16] = system: glycogen synthase kinase-3 (GSK3A per assay name; protocol says GSK3B); test: GSK3 binders on small-molecule microarrays, primary screen, biochemical, small-molecule microarray, 635 nm fluorescence, GSK3A (AID 1103); conditions: small-molecule microarray binding, fluorescence 635 nm; higher = more signal; also: the record names both GSK3A and GSK3B
[17] = target: Epidermal growth factor receptor (Homo sapiens) (UniProt P00533); test: EGFR binders on small-molecule microarrays, primary screen, biochemical, small-molecule microarray, 635 nm fluorescence (AID 1104); conditions: EGFR binding, higher = more signal;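 also: score merges 667 nm emission intensity with spot signal to noise over triplicate slides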
Epidermal growth factor receptor (Homo sapiens), sequence (P00533 whole entry, looked up): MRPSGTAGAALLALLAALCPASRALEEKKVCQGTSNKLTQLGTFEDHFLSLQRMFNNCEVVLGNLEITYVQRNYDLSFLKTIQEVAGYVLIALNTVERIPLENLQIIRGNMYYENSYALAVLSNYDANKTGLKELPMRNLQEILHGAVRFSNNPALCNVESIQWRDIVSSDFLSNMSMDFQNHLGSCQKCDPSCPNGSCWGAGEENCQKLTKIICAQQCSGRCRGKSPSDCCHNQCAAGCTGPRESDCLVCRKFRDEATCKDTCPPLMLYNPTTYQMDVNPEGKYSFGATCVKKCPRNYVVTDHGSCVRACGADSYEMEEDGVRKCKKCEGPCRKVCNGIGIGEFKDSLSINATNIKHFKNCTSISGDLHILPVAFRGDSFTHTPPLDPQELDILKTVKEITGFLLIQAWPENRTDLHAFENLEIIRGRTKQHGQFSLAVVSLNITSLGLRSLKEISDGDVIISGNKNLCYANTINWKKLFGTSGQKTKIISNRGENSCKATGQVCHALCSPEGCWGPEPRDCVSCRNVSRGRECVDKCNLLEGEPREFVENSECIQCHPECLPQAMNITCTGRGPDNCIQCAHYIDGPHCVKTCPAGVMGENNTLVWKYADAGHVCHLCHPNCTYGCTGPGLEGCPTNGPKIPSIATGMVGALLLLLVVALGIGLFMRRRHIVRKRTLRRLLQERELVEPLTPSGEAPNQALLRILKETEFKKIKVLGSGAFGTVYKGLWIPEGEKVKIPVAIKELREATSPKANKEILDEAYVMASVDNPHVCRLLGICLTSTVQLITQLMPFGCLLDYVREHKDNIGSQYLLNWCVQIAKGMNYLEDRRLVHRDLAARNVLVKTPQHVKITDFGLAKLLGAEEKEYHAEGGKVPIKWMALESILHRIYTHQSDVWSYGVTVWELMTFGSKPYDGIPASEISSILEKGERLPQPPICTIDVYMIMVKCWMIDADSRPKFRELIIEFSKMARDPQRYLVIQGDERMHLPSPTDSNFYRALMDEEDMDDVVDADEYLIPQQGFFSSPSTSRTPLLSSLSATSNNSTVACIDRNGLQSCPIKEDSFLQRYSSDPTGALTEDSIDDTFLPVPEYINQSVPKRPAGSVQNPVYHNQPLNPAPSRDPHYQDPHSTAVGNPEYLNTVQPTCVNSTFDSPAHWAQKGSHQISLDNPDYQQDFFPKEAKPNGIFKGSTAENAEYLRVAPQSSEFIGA

[18] = target: Follistatin-related protein 3 (Homo sapiens) (UniProt O95633); test: FSTL3 binders on small-molecule microarrays, primary screen, biochemical, small-molecule microarray, 635 nm fluorescence (AID 1105); conditions: FSTL3 binding, higher = more signal;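 also: score merges emission near 667 nm and signal to noise per printed spot across three slides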
Follistatin-related protein 3 (Homo sapiens), sequence (O95633 whole entry, looked up): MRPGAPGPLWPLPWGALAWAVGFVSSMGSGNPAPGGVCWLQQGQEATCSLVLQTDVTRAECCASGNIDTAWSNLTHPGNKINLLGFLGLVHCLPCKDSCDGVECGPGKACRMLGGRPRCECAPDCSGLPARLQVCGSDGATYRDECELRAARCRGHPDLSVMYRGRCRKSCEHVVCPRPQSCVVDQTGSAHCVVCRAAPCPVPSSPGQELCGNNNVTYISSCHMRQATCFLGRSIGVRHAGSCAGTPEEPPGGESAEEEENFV

[19] = target: Dickkopf-related protein 1 (Homo sapiens) (UniProt O94907); test: DKK1 binders on small-molecule microarrays, primary screen, biochemical, small-molecule microarray, 635 nm fluorescence scan (AID 1106); conditions: DKK1 binding, higher = more signal;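 also: score merges emission near 667 nm with signal to noise over three replicate slides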
Dickkopf-related protein 1 (Homo sapiens), sequence (O94907 whole entry, looked up): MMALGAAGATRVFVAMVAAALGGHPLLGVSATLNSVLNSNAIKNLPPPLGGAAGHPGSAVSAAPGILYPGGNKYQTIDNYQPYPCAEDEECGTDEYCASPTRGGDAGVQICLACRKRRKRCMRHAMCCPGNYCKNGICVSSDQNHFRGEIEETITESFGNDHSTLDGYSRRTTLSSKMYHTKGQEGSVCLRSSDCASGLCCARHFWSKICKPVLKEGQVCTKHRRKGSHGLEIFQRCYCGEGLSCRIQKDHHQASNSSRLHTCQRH

[20] = system: Inhibin beta A chain (activin A); test: INHBA (activin A) binders on microarrays, primary screen, biochemical, small-molecule microarray, 635 nm fluorescence scan (AID 1107); conditions: small-molecule microarray binding, higher = more signal;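 also: mouse activin A protein probed at 4.33 µg/mL on printed slides; score merges bound-protein fluorescence near 667 nm with spot signal-to-noise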

SMILES | composite z-score [1] | z-score [2] | z-score [3] | z-score [4] | composite z-score [5] | z-score [6] | composite z-score [7] | composite z-score [8] | composite z-score [9] | composite z-score [10] | composite z-score [11] | composite z-score [12] | composite z-score [13] | z-score [14] | composite z-score [15] | composite z-score [16] | composite z-score [17] | composite z-score [18] | composite z-score [19] | composite z-score [20]
COc1ccc(C(=O)Nc2ccc(CN3C(=O)[C@@]4(O[C@@H](CCn5cc(CCO)nn5)[C@H]([Si](C)(C)c5ccc(OC)cc5)[C@H]4C)c4ccccc43)cc2)cc1 | 1.34 | 0.704 (inactive) | -6.58 (inactive) | 0.377 (inactive) | 1.26 | -0.583 (inactive) | 0.0868 | 0.926 | 1.11 | -0.0271 | 1.36 | 0.635 | 0.559 | -1.8 (inactive) | 0.939 | 1.14 | 0.492 | 1.28 | 1 | 1.57
COC(=O)[C@@]1(Cc2ccc(OC)cc2)[C@H]2c3cc(C(=O)N4CCCC4)n(CCn4cc([N+](=O)[O-])nc4C)c3C[C@H]2CN1C(=O)c1ccccc1 | -0.153 | -0.382 (inactive) | 0.28 (inactive) | 0.725 (inactive) | 3.38 | -1.01 (inactive) | 1.25 | 0.152 | 0.413 | 0.924 | 1.2 | 2.46 | 1.33 | 0.167 (inactive) | 0.981 | 0.456 | 0.661 | 0.354 | 0.559 | 1.13
[N-]=[N+]=Nc1ccccc1C[C@]1(C(=O)N2CCOCC2)N=C(c2ccc(OCCCO)cc2)O[C@H]1c1ccccc1N=[N+]=[N-] | 1.53 | -3.46 (inactive) | -10.9 (active) | 2.91 (inactive) | 3.39 | 1.2 (inactive) | 0.166 | 1.61 | 1.04 | -0.0211 | 1.53 | 0.651 | 0.915 | -0.591 (inactive) | 1.41 | 1.31 | 0.857 | 1.47 | 1.42 | 1.3
COCCOC(=O)N1C(=O)[C@@]2(c3ccccc31)[C@H](c1ccc(O)cc1)N1[C@H](c3ccccc3)[C@H](c3ccccc3)OC(=O)[C@H]1[C@@H]2C(=O)N1CCCCCCC1 | 1.55 | -0.322 (inactive) | 0.621 (inactive) | 0.929 (inactive) | 3.9 | 0.178 (inactive) | 1.76 | 1.98 | 1.02 | 1.26 | 1.81 | 2.94 | 1.68 | -0.682 (inactive) | 1.39 | 1.37 | 1.76 | 1.69 | 2.31 | 1.96
